Measurements from PubChem BioAssay AID1159580 (chemical genetic matrix, 2015).
In all, about 5,500 compounds went through this assay and about 2,000 (36%) were called active. Roughly 18% stayed inconclusive and do not appear here. No stated cut-off is given here; in the data, active means normalized growth mostly below about 0.91 (no sharp cut-off); inconclusive means no clear call, values can overlap the other calls; inactive means mostly above about 0.92. Some of the results follow.

Test: chemical genetic growth profiling, strain panel (AID 1159580);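 further: tested at 20 µM; growth read once vehicle control cultures reached saturation at 30 °C; 1 = growth at the plate median or of vehicle wells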
Details: S. cerevisiae deletion strains, growth OD

Measured: normalized growth

O=C(O)c1c2ccccc2cc2ccccc12
active: locus YDR195W, strain ref2 1.26 [resistant]
inactive: locus YAL013W, strain DEP1, stronger effect = lower value 1.02 | locus YAL021C, strain ccr4, stronger effect = lower value 0.973 | locus YAL026C, strain drs2, stronger effect = lower value 1.02 | locus YAL030W, strain snc1, stronger effect = lower value 0.99 | locus YBL061C, strain skt5, stronger effect = lower value 1 | locus YBR009C, strain hhf1, stronger effect = lower value 0.989 | locus YBR021W, strain FUR4, stronger effect = lower value 0.967 | locus YBR023C, strain chs3, stronger effect = lower value 1.01 | locus YBR171W, strain sec66, stronger effect = lower value 0.994 | locus YBR229C, strain ROT2, stronger effect = lower value 1.02 | locus YBR231C, strain swc5, stronger effect = lower value 1.01 | locus YBR279W, strain paf1, stronger effect = lower value 0.959 | locus YCL011C, strain gbp2, stronger effect = lower value 0.998 | locus YCL016C, strain dcc1, stronger effect = lower value 1.01 | locus YCL029C, strain bik1, stronger effect = lower value 0.992 | locus YCL061C, strain MRC1, stronger effect = lower value 1 | locus YCL069W, strain vba3, stronger effect = lower value 1.01 | locus YCR088W, strain abp1, stronger effect = lower value 0.996 | locus YDL005C, strain med2, stronger effect = lower value 0.99 | locus YDL035C, strain GPR1, stronger effect = lower value 1 | locus YDL040C, strain nat1, stronger effect = lower value 0.991 | locus YDL074C, strain BRE1, stronger effect = lower value 1.03 | locus YDL101C, strain DUN1, stronger effect = lower value 1.02 | locus YDL134C, strain PPH21, stronger effect = lower value 1.01 | locus YDL185W, strain tfp1, stronger effect = lower value 0.953 | locus YDL192W, strain arf1, stronger effect = lower value 0.98 | locus YDR001C, strain nth1, stronger effect = lower value 0.991 | locus YDR069C, strain doa4, stronger effect = lower value 0.991 | locus YDR101C, strain arx1, stronger effect = lower value 0.983 | locus YDR137W, strain rgp1, stronger effect = lower value 0.965 | locus YDR150W, strain NUM1, stronger effect = lower value 1.02 | locus YDR159W, strain sac3, stronger effect = lower value 1.03 | locus YDR162C, strain NBP2, stronger effect = lower value 1.03 | locus YDR297W, strain sur2, stronger effect = lower value 0.99 | locus YDR318W, strain mcm21, stronger effect = lower value 0.976 | locus YDR334W, strain swr1, stronger effect = lower value 1 | locus YDR335W, strain msn5, stronger effect = lower value 1 | locus YDR388W, stronger effect = lower value 0.98 | locus YDR392W, strain spt3, stronger effect = lower value 0.906 | locus YDR502C, strain sam2, stronger effect = lower value 0.986 | locus YEL003W, strain gim4, stronger effect = lower value 0.994 | locus YEL037C, strain rad23, stronger effect = lower value 1.01 | locus YEL061C, strain CIN8 (second series), stronger effect = lower value 0.993 | locus YEL061C, strain CIN8, stronger effect = lower value 1.01 | locus YER015W, strain faa2, stronger effect = lower value 1.01 | locus YER016W, strain bim1, stronger effect = lower value 1.01 | locus YER110C, stronger effect = lower value 0.964 | locus YER111C, strain swi4, stronger effect = lower value 0.997 | locus YER155C, strain BEM2 (second series), stronger effect = lower value 1.01 | locus YER155C, strain BEM2, stronger effect = lower value 1.01 | locus YER167W, strain BCK2, stronger effect = lower value 1.02 | locus YFR010W, strain ubp6, stronger effect = lower value 1.01 | locus YGL078C, strain dbp3, stronger effect = lower value 0.969 | locus YGL086W, strain mad1, stronger effect = lower value 0.984 | locus YGL167C, strain pmr1, stronger effect = lower value 1 | locus YGL173C, strain kem1, stronger effect = lower value 0.996 | locus YGL227W, strain vid30, stronger effect = lower value 1 | locus YGL240W, strain doc1, stronger effect = lower value 0.964 | locus YGL248W, strain PDE1, stronger effect = lower value 1.02 | locus YGL253W, strain hxk2, stronger effect = lower value 1.01 | locus YGR078C, strain PAC10, stronger effect = lower value 1.01 | locus YGR135W, strain pre9, stronger effect = lower value 0.971 | locus YGR229C, strain SMI1, stronger effect = lower value 1.02 | locus YGR252W, strain gcn5, stronger effect = lower value 0.955 | locus YHR013C, strain ard1, stronger effect = lower value 0.926 | locus YHR027C, strain rpn1, stronger effect = lower value 1.01 | locus YHR030C, strain SLT2, stronger effect = lower value 1.01 | locus YHR079C, strain IRE1 (second series), stronger effect = lower value 0.989 | locus YHR094C, strain hxt1, stronger effect = lower value 0.987 | locus YHR129C, strain ARP1, stronger effect = lower value 1.02 | locus YHR142W, strain chs7, stronger effect = lower value 0.987 | locus YHR200W, strain rpn10, stronger effect = lower value 0.977 | locus YIL066C, strain RNR3, stronger effect = lower value 0.981 | locus YIL073C, strain SPO22, stronger effect = lower value 0.924 | locus YIL125W, strain kgd1, stronger effect = lower value 0.959 | locus YIR030C, strain dcg1, stronger effect = lower value 0.987 | locus YJL092W, strain hpr5, stronger effect = lower value 1.01 | locus YJL095W, strain BCK1 (second series), stronger effect = lower value 0.988 | locus YJL095W, strain BCK1, stronger effect = lower value 1 | locus YJL115W, strain asf1, stronger effect = lower value 0.997 | locus YJL129C, strain trk1, stronger effect = lower value 1 | locus YJL134W, strain LCB3, stronger effect = lower value 1.01 | locus YJL154C, strain vps35, stronger effect = lower value 0.988 | locus YJL164C, strain tpk1, stronger effect = lower value 0.969 | locus YJL166W, strain qcr8, stronger effect = lower value 0.973 | locus YJL168C, strain set2, stronger effect = lower value 0.971 | locus YJL187C, strain SWE1 (second series), stronger effect = lower value 1.01 | locus YJL187C, strain SWE1, stronger effect = lower value 0.985
